The record followed here is PubChem BioAssay (NCI).

About 83,000 compounds went through this panel and 20% of them were active in at least one assay; those are over-represented in the sample as a whole.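 Values shown are percent growth following 48 h exposure of cells in 96-well plates to a single concentration of compound; below 10 was considered active.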 Values without a mark were called inactive. Calls of active or inactive are those of the source.

What all share (assay): NCI-60 one-dose screen, 48 h (100 = growth as untreated, 0 = no growth, -100 = all killed)
One experiment concerns SR leukemia. The settings on record: 10 µM unless noted.
Another experiment relates to RPMI-8226 leukemia. Particulars: 10 µM unless noted.
The next experiment concerns OVCAR-8 ovarian. The settings on record: 10 µM unless noted.
A further experiment has as its system OVCAR-5 ovarian. The settings on record: 10 µM unless noted.
In the next experiment the test system is OVCAR-4 ovarian. Particulars: 10 µM unless noted.
Another experiment deals with SK-OV-3 ovarian. Particulars: 10 µM unless noted.
Another experiment has as its system OVCAR-3 ovarian. The settings on record: 10 µM unless noted.
The subject of the next experiment is HS 578T breast. The settings on record: 10 µM.
In another experiment the test system is NCI/ADR-RES ovarian. The settings on record: 10 µM unless noted.
A further experiment relates to T-47D breast. The settings on record: 10 µM unless noted.
For a further experiment, the system named is BT-549 breast. Particulars: 10 µM unless noted.
The subject of another experiment is MDA-MB-435 melanoma. Particulars: 10 µM unless noted.
In another experiment the test system is SW-620 colon. The settings on record: 10 µM unless noted.
The test system of another experiment is MCF7 breast. Particulars: 10 µM unless noted.
For a further experiment, the system named is HCT-116 colon. Particulars: 10 µM unless noted.
A further experiment relates to HCC-2998 colon. Particulars: 10 µM unless noted.
The next experiment relates to KM12 colon. Particulars: 10 µM unless noted.
Another experiment relates to IGROV1 ovarian. The settings on record: 10 µM unless noted.

On to `CC1=NN(c2cccc(S(N)(=O)=O)c2)C(=O)C1`, for which the growth in the experiment with SR leukemia was 107%; with RPMI-8226 leukemia, 271%; in the experiment with OVCAR-8 ovarian, 107%; in the experiment with OVCAR-5 ovarian, 89.9%; in the experiment with OVCAR-4 ovarian, 99.4%; in the experiment on SK-OV-3 ovarian, 91.3%. The growth in the experiment with OVCAR-3 ovarian is 96.3%; with HS 578T breast it was 86.6%; with NCI/ADR-RES ovarian it was 95.2%; in the experiment with T-47D breast it was 84.2%; in the experiment on BT-549 breast, 109%; with MDA-MB-435 melanoma it was 94.6%. The growth was 94.8% in the experiment with SW-620 colon; 90.4% with MCF7 breast; 104% in the experiment on HCT-116 colon; 96.1% in the experiment with HCC-2998 colon; 107% in the experiment with KM12 colon.

Turning to `CCc1ccc(-c2ccc(NC3CCCCCC3)nn2)cc1S(N)(=O)=O`, the growth is 103% in the experiment with SR leukemia; 99.4% in the experiment on RPMI-8226 leukemia; 102% with OVCAR-8 ovarian; 97.5% in the experiment with OVCAR-5 ovarian; 102% with OVCAR-4 ovarian; 105% in the experiment on SK-OV-3 ovarian. The growth in the experiment with IGROV1 ovarian was 110%; in the experiment on OVCAR-3 ovarian it was 117%; in the experiment on T-47D breast, 103%; in the experiment on BT-549 breast, 103%; in the experiment on MDA-MB-435 melanoma, 106%; in the experiment on SW-620 colon it was 98.8%. Besides, the growth in the experiment with MCF7 breast is 95.2%; in the experiment on HCT-116 colon it was 103%; with HCC-2998 colon, 102%; in the experiment on KM12 colon, 110%.

As to `O=NN(CC(=O)NNc1ccccc1)CC(=O)NNc1ccccc1`, the growth in the experiment on SR leukemia was 74.3%; in the experiment on RPMI-8226 leukemia it was 55.4%; with OVCAR-8 ovarian, 67.7%; with OVCAR-5 ovarian, 74.5%; with OVCAR-4 ovarian, 70.8%; with SK-OV-3 ovarian, 101%. Moreover, the growth was 86.9% with OVCAR-3 ovarian; 94.2% in the experiment with HS 578T breast; 40.7% with NCI/ADR-RES ovarian; 103% with BT-549 breast; 30.5% in the experiment with MDA-MB-435 melanoma; 31.1% in the experiment on SW-620 colon. Moreover, the values for the growth in the experiment with HCT-116 colon, in the experiment on HCC-2998 colon and with KM12 colon were 57%, 68.9% and 37.9%, respectively.

Take `C/C(=C\C(=N\N=C(N)N)c1ccc(Cl)cc1)c1ccc(Cl)cc1`: the growth with SR leukemia is -67.9% (active); in the experiment with RPMI-8226 leukemia, -40.2% (active); in the experiment with OVCAR-8 ovarian it was -80.9% (active); in the experiment with OVCAR-5 ovarian, -75.5% (active); with SK-OV-3 ovarian, -22.4% (active); with IGROV1 ovarian it was -60.6% (active). For the same molecule, the growth in the experiment on OVCAR-3 ovarian is -87.7% (active); in the experiment with HS 578T breast, -50.9% (active); in the experiment with NCI/ADR-RES ovarian, -69.6% (active); in the experiment with T-47D breast, -79.6% (active); with BT-549 breast, -84.1% (active); in the experiment on MDA-MB-435 melanoma, -62.9% (active). Further, the growth in the experiment with SW-620 colon was -72.7% (active); with MCF7 breast, -78.4% (active); in the experiment with HCT-116 colon, -85.9% (active); with HCC-2998 colon it was -87.3% (active); in the experiment with KM12 colon it was -88.2% (active).

`CCOC(=O)NNc1cccc(Cl)c1`: the growth was 102% in the experiment with SR leukemia; 98.8% in the experiment with RPMI-8226 leukemia; 106% in the experiment on OVCAR-8 ovarian; 88.3% with OVCAR-5 ovarian; 106% in the experiment with OVCAR-4 ovarian; 105% in the experiment with SK-OV-3 ovarian. In addition, the growth is 94.9% in the experiment on IGROV1 ovarian; 104% with HS 578T breast; 99.3% in the experiment on NCI/ADR-RES ovarian; 119% in the experiment on T-47D breast; 107% in the experiment on MDA-MB-435 melanoma; 105% in the experiment with MCF7 breast. Moreover, the growth was 111% with HCT-116 colon, 99.9% in the experiment on HCC-2998 colon and 116% in the experiment on KM12 colon.

In the case of `O=C(O)c1cn(-c2ccccc2)nc1-c1ccc(O)cc1`, the growth was 93.3% in the experiment on SR leukemia; 96.7% in the experiment with RPMI-8226 leukemia; 90.8% in the experiment on OVCAR-8 ovarian; 101% in the experiment on OVCAR-5 ovarian; 92.2% with OVCAR-4 ovarian; 92.4% in the experiment with SK-OV-3 ovarian. Moreover, the growth with IGROV1 ovarian was 111%; in the experiment with HS 578T breast, 94.2%; with NCI/ADR-RES ovarian, 101%; with BT-549 breast, 99.3%; in the experiment with MDA-MB-435 melanoma, 103%; in the experiment with SW-620 colon, 98.5%. Moreover, the values for the growth in the experiment with MCF7 breast, in the experiment on HCT-116 colon and in the experiment with HCC-2998 colon were 88.7%, 96.4% and 95.5%, respectively.

Regarding `Cc1cc(C)cc(CCCCCCCCCCCCCCCCCC(=O)O)c1`, the growth was 107% in the experiment with SR leukemia; 99.4% in the experiment with RPMI-8226 leukemia; 103% in the experiment with OVCAR-8 ovarian; 103% in the experiment on OVCAR-5 ovarian; 105% with OVCAR-4 ovarian; 105% with SK-OV-3 ovarian. Further, the growth with IGROV1 ovarian is 108%; with OVCAR-3 ovarian it was 102%; in the experiment with T-47D breast it was 82.4%; with BT-549 breast, 103%; in the experiment with MDA-MB-435 melanoma, 115%; in the experiment with SW-620 colon, 108%. Moreover, the growth in the experiment on MCF7 breast was 96.1%; in the experiment with HCT-116 colon, 99.9%; in the experiment with KM12 colon, 106%.

Take `Fc1cc(-c2nnc3sc(-c4ccc(Cl)cc4)nn23)c(Cl)cc1Cl`: the growth in the experiment with SR leukemia is 61.1%; with RPMI-8226 leukemia it was 102%; in the experiment on OVCAR-8 ovarian, 100%; in the experiment on OVCAR-5 ovarian, 101%; with OVCAR-4 ovarian, 92.5%; in the experiment on SK-OV-3 ovarian it was 107%. For the same molecule, the growth in the experiment with IGROV1 ovarian was 100%; in the experiment with HS 578T breast it was 66.1%; with NCI/ADR-RES ovarian, 104%; in the experiment on T-47D breast, 87%; in the experiment with BT-549 breast, 106%; in the experiment with SW-620 colon it was 96.5%. In addition, the growth in the experiment on HCT-116 colon is 94.6%; in the experiment on HCC-2998 colon it was 106%; with KM12 colon, 95.6%.

For `Cc1nn(-c2ccc(Cl)cc2)c(=O)n1CCN1CCOCC1`, the growth in the experiment on SR leukemia is 95.3%; with RPMI-8226 leukemia it was 83.1%; with OVCAR-8 ovarian, 116%; with OVCAR-5 ovarian, 92.4%; in the experiment with OVCAR-4 ovarian it was 93.4%; in the experiment on SK-OV-3 ovarian it was 42.8%. The growth with OVCAR-3 ovarian was 79.2%; in the experiment on HS 578T breast it was 42.7%; with NCI/ADR-RES ovarian, 75.9%; in the experiment on T-47D breast, 78.3%; in the experiment with BT-549 breast, 61.5%; with MDA-MB-435 melanoma it was 84.9%. Moreover, the results for the growth with HCT-116 colon, in the experiment with HCC-2998 colon and with KM12 colon were 29.5%, 91.3% and 81.3%, respectively.

Take `Nc1c(C(=O)Nc2cccc(Cl)c2)sc2ncc(Br)cc12`: the growth in the experiment with SR leukemia was 71.7%; with RPMI-8226 leukemia it was 71.3%; with OVCAR-8 ovarian it was 87.1%; in the experiment with OVCAR-5 ovarian, 84.1%; in the experiment on OVCAR-4 ovarian, 9.2% (active); with SK-OV-3 ovarian, 61%. The growth is 70% with IGROV1 ovarian; 54.5% with OVCAR-3 ovarian; 62.6% in the experiment with T-47D breast; 68.2% with BT-549 breast; 71.9% in the experiment on MDA-MB-435 melanoma; 84.2% with MCF7 breast. For the same molecule, the values for the growth in the experiment on HCT-116 colon, with HCC-2998 colon and in the experiment with KM12 colon were 23%, 99.7% and 63.8%, respectively.
